This note sets out measurements from PubChem BioAssay (NCATS).

Molecules are shown by their SMILES. Records with an inconclusive call do not appear. Entries that show only a call come without a potency. Activity calls are given as the source filed them. Calls come from the whole dose curve; as a rule, active = well fitted inhibition curve with a large enough effect; inconclusive = small, poorly fitted or top-dose-only effect; inactive = no such curve, though single readings can be large or run the other way.
Potency is the fitted concentration of half-maximal effect.

Rap guanine nucleotide exchange factor 3 (Homo sapiens), sequence (O95398 whole entry, looked up): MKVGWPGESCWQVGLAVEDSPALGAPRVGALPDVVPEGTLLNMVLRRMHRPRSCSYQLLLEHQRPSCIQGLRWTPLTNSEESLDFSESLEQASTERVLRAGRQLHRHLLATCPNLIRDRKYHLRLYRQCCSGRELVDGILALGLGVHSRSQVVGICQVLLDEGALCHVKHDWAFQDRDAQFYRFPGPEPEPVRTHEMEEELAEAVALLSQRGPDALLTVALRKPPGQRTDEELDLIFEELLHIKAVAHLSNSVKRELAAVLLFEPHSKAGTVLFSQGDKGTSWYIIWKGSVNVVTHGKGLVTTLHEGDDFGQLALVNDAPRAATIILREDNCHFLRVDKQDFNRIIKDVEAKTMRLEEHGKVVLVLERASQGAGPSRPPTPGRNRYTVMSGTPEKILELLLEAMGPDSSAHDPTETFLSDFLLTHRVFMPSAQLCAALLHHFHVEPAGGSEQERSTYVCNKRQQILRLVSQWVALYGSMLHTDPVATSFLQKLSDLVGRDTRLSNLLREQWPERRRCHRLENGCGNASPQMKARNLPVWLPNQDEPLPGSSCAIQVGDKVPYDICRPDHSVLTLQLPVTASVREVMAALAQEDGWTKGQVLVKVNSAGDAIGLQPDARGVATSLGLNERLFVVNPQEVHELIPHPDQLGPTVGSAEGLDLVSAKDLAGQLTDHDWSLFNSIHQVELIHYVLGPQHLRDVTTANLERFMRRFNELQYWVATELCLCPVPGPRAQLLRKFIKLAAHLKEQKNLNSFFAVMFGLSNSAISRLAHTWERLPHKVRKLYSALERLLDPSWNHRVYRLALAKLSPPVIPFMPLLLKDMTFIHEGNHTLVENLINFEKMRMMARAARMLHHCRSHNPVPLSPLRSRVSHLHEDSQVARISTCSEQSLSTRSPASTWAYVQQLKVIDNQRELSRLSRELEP

In the assay the target is Rap guanine nucleotide exchange factor 3 (Homo sapiens) (UniProt O95398). The assay can be described thus: Confirmatory qHTS for antagonist of cAMP-regulated guanine nucleotide exchange factor 3 (EPAC1) (AID 1645880). Note: nearly all actives have a fitted effect of over 55% in size. Particulars: EPAC1 Rap1B-BODIPY-GDP exchange, fluorescence; activity, negative = inhibition: at 115 µM (top of the series). In short, it runs like this:
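Released BODIPY-GDP fluoresces less than Rap1-bound BODIPY-GDP; the signal is followed at 480/540 nm at 5-min intervals over 30 min, after 5 min at room temperature. Reactions contain 100 nM EPAC1, 250 nM RAP1B-BODIPY-GDP and 50 uM GDP; results are normalized to ATA and DMSO.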
Take `O=C1CSC(=Nc2ccccc2)N1Cc1ccccc1`: the Potency result was “inactive”.

Consider `C=CCN(CC=C)Cc1cc(=O)oc2cc(C)cc(C)c12`, for which the Potency entry is “inactive”.

For `COc1ccc(Cl)cc1NC(=O)CN(C)Cc1ccc(OC)c(OC)c1`, the Potency entry is “inactive”.

Take `Cc1cc(C)c2c(CN3CCCCC3C)cc(=O)oc2c1` (stereo not given): the Potency entry was “inactive”.

For the compound `O=C1OC(c2ccccc2)(c2ccccc2)c2ccsc21`, the Potency result is “inactive”.

As to `COC(=O)C1=NN(c2ccccc2)C2(S1)SC(C(C)=O)=C(C)N2c1ccccc1` (stereo not given), the Potency entry is “inactive”.

Consider `CC(=O)N1N=C2c3ccccc3CCC2C1c1cccs1` (stereo not given), for which the Potency result was “inactive”.

For `COc1ccc(C2CC(=O)Oc3cc(C)c(Cl)cc32)cc1` (stereo not given), the Potency entry is “inactive”.

For the compound `CCN(Cc1cc(=O)oc2cc(C)ccc12)c1ccccc1`, the Potency result is “inactive”.

On to `Cc1nc(Nc2ccc(Br)cc2Br)c([N+](=O)[O-])c(=O)[nH]1`, for which the Potency result was “inactive”.

On to `COc1ccc(Nc2cccc3ccccc23)cc1`, for which the Potency entry was “inactive”.

Regarding `O=C(c1ccccc1F)n1c2c(c3ccccc31)CCCC2`, the Potency entry was “inactive”.

Turning to `Cc1nn(-c2c(Cl)cc(Cl)cc2Cl)c(=O)c2ccccc12`, the Potency entry is “inactive”.

As for `CCCCn1nnnc1C(c1cc2ccccc2o1)N1CCN(c2cc(C)nc3ccccc23)CC1` (stereo not given), the Potency entry is “inactive”.

For `Cc1ccc(C23CC4CC(CC(C(=O)N(C)C)(C4)C2)C3)cc1`, the Potency entry was “inactive”.

As for `COc1ccc(Cl)cc1NC(=O)CN1c2ccccc2CC1C` (stereo not given), the Potency entry was “inactive”.

As to `COc1c(Cl)cc(Cl)cc1CNc1ccc(S(N)(=O)=O)cc1`, the Potency entry is “inactive”.

As to `Cc1ccn2c(-c3csc(NCc4ccccc4)n3)c(C)nc2c1`, the Potency result is “inactive”.

For the compound `O=C(O)CCNC(=O)c1ccc(NC(=O)C(c2ccccc2)c2ccccc2)cc1`, the Potency result is “inactive”.

Consider `Cc1oc2cc(Br)c(O)c(Br)c2c1-c1ccccc1`, for which the Potency entry was “inactive”.

Consider `O=C(COc1ccc(Br)cc1Cl)c1ccc[nH]1`, for which the Potency entry is “inactive”.

Consider `COc1cnc(-c2ccccc2)nc1Sc1ccccc1`, for which the Potency entry was “inactive”.

In the case of `COc1ccc2[nH]cc(CCNc3ncncc3-c3ccccc3Cl)c2c1`, the Potency result is “inactive”.

As to `Cn1ccc2c(N3CCCCCCC3)cc3c(c21)C1CCC3O1` (stereo not given), the Potency entry was “inactive”.

Turning to `COc1ccc(NC(=O)CSc2ccccc2)cc1S(=O)(=O)N1CCCCC1`, the Potency entry is “inactive”.

As to `COC(=O)c1ccc2nc(-c3ccc(F)cc3)c(Cc3ccsc3)n2c1`, the Potency entry is “inactive”.

Consider `Cc1cc2ccccn2c1C(=O)c1ccc(F)cc1`, for which the Potency entry was “inactive”.

On to `COc1ccc2c(c1)CCc1c(C(=O)N(C)c3ccccc3)noc1-2`, for which the Potency result was “inactive”.

Take `COc1ccc(C2CC(=O)Oc3ccc(OC)cc32)cc1` (stereo not given): the Potency result is “inactive”.

For `CC(=O)Nc1ccc(NC(=O)C2Cc3c(-c4ccc5c(c4)OCO5)ccnc3O2)cc1` (stereo not given), the Potency entry is “inactive”.

For `CCOc1nc(-c2ccccc2Cl)nc2ccccc12`, the Potency entry was “inactive”.

`O=c1ccc(NS(=O)(=O)c2ccc(Cl)cc2)cn1Cc1ccc(Cl)c(Cl)c1`: the Potency was 75.7 µM (active).

Turning to `COc1ccc(C2=CC3=C(Br)C(=O)C(C)(OC(=O)c4cccs4)C(=O)C3=CO2)cc1` (stereo not given), the Potency was 16.9 µM (active).

Regarding `COc1ccccc1NC(=O)Cc1ccc(-c2ccccc2)cc1`, the Potency result was “inactive”.

As for `CCOc1ccc(S(=O)(=O)N2CCCCC2)c(C)c1C`, the Potency result is “inactive”.

For the compound `COc1ccc2ccc3c(c2c1)N=C[C@]1(O3)N(C)c2ccccc2C1(C)C`, the Potency entry is “inactive”.

Take `COC(=O)c1cn(C(=O)c2ccc(OC)c(OC)c2)c2ccccc12`: the Potency result was “inactive”.

For `COC(=O)c1cn(S(=O)(=O)c2ccccc2)c2ccccc12`, the Potency entry was “inactive”.

Consider `COc1ccccc1N(C)c1cc2c(c3c1ccn3C)C1CCC2O1` (stereo not given), for which the Potency result was “inactive”.

Consider `O=c1cc(N2CCCCC2)c(-c2ccccc2)nn1Cc1ccccc1`, for which the Potency result was “inactive”.
